# Measurements reported in article PMC7862700, “An all-to-all approach to the identification of sequence-specific readers for epigenetic DNA modifications on cytosine”.
# What was measured:
# Assay in all cases: DAPPL (digital affinity profiling via proximity ligation, sequencing); 10 mM Tris-HCl pH 7.5, 50 mM NaCl, 1 mM DTT, 4% glycerol, room temperature, 30 min; GST-TFs on glutathione beads, 16-mer random dsDNA library, 0.1% formaldehyde crosslink after washing; high values mean tight binding
# Details in all cases: protein: recombinant; tags: N-terminal GST; dsDNA, one strand shown
# ELK1 = molecular target: T1, ELK1 (Homo sapiens, UniProt P19419 1-428)
# T1 sequence: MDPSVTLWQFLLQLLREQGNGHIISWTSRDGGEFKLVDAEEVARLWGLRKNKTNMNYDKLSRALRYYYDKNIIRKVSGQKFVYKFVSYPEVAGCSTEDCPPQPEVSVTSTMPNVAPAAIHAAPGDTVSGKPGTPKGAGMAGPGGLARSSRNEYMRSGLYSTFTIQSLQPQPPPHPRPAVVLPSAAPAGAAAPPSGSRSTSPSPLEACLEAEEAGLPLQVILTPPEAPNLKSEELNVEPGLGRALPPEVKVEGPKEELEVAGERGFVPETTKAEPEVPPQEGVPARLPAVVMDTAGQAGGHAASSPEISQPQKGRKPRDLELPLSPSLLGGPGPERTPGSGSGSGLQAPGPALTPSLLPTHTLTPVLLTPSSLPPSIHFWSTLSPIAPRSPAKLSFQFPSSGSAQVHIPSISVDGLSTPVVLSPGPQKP
# Procedure, shortened: (§1)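 Yeast served to express human transcription factors as GST fusions, which were then captured on glutathione beads and labelled with DNA barcodes. Pooled with a tag-only sample, they were incubated with 200 nmole of a 16-mer random double-stranded DNA library for 30 min at room temperature in Tris/NaCl/DTT/glycerol buffer, washed, crosslinked with 0.1% formaldehyde, ligated by proximity, amplified by PCR and sequenced. Dividing each hexamer's read frequency for a factor by its frequency for the tag-only sample gives the binding signal.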
# GABPA = molecular target: T2, GABPA (Homo sapiens, UniProt Q06546 1-454)
# T2 sequence: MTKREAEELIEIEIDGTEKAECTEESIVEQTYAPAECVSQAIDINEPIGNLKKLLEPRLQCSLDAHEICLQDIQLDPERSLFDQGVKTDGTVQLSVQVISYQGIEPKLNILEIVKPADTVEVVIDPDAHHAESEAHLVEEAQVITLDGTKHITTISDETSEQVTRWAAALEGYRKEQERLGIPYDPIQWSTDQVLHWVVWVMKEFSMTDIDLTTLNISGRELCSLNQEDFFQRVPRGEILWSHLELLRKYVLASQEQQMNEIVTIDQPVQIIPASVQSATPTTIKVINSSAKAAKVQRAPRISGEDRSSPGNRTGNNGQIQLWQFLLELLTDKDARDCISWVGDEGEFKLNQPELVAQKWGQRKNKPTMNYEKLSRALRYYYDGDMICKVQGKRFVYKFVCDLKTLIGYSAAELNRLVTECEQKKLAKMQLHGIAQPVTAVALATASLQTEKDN
# Procedure, shortened: as §1
# ERG = molecular target: T3, ERG (Homo sapiens, UniProt P11308 1-479)
# T3 sequence: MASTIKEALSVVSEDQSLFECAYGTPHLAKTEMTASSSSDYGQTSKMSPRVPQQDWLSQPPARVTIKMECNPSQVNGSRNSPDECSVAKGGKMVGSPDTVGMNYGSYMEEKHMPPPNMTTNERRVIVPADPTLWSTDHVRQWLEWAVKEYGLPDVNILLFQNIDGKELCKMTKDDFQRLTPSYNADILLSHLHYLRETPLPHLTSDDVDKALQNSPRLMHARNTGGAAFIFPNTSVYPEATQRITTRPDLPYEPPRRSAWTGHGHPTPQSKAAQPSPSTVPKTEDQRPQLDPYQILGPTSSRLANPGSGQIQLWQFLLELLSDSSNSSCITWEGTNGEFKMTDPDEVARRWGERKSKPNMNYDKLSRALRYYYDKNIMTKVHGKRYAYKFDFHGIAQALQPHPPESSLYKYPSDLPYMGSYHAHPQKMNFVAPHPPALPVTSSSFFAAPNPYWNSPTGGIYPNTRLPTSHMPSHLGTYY
# Procedure, shortened: as §1
# ELF1 = ELF1 (Homo sapiens, UniProt P32519 1-619)
# Procedure, shortened: as §1
# EHF = molecular target: T4, EHF (Homo sapiens, UniProt Q9NZC4 1-300)
# T4 sequence: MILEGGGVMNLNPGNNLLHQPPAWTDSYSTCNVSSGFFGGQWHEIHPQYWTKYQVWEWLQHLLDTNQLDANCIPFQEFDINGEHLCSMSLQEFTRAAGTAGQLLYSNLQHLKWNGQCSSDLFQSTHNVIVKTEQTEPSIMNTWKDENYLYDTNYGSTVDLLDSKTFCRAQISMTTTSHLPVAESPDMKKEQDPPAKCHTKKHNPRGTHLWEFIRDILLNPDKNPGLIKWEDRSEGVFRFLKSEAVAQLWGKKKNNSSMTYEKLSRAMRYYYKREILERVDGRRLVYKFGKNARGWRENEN
# Procedure, shortened: as §1
# SPI1 = SPI1 (Homo sapiens, UniProt P17947 1-270)
# Procedure, shortened: as §1
# SPIB = SPIB (Homo sapiens, UniProt Q01892 1-262)
# Procedure, shortened: as §1
# ELK3 = molecular target: T5, ELK3 (Homo sapiens, UniProt P41970 1-407)
# T5 sequence: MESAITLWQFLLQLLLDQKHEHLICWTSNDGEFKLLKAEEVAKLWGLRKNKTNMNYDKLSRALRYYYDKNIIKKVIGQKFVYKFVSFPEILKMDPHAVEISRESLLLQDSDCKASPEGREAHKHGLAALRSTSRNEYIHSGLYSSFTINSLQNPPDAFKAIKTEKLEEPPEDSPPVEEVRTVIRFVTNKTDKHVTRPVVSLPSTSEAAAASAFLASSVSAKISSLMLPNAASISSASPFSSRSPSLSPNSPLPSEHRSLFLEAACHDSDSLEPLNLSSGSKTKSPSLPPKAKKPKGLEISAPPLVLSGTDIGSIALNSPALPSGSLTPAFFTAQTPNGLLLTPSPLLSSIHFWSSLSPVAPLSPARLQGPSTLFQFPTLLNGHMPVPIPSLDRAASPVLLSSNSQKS
# Procedure, shortened: as §1
# SPIC = molecular target: T6, SPIC (Homo sapiens, UniProt Q8N5J4 1-248)
# T6 sequence: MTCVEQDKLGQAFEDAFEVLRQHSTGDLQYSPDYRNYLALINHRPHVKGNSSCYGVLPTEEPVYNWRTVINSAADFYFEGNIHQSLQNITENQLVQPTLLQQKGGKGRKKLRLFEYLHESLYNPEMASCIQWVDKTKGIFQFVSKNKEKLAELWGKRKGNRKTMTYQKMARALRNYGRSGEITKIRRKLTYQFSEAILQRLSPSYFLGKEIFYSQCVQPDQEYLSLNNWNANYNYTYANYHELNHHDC
# Procedure, shortened: as §1
# ELF4 = ELF4 (Homo sapiens, UniProt Q99607 1-663)
# Procedure, shortened: as §1
# ELF3 = molecular target: T7, ELF3 (Homo sapiens, UniProt P78545 1-371)
# T7 sequence: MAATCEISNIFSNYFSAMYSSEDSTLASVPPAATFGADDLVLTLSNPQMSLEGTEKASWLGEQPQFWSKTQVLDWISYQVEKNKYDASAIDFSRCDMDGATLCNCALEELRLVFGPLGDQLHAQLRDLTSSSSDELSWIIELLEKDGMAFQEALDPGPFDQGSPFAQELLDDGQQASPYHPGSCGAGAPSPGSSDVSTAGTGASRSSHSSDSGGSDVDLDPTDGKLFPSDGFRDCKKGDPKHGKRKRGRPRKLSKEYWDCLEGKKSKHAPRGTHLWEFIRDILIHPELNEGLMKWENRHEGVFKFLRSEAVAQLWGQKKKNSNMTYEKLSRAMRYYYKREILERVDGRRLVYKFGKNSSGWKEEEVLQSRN
# Procedure, shortened: as §1
# ETV1 = ETV1 (Homo sapiens, UniProt P50549 1-477)
# Procedure, shortened: as §1
# ERF = molecular target: T8, ERF (Homo sapiens, UniProt P50548 1-548)
# T8 sequence: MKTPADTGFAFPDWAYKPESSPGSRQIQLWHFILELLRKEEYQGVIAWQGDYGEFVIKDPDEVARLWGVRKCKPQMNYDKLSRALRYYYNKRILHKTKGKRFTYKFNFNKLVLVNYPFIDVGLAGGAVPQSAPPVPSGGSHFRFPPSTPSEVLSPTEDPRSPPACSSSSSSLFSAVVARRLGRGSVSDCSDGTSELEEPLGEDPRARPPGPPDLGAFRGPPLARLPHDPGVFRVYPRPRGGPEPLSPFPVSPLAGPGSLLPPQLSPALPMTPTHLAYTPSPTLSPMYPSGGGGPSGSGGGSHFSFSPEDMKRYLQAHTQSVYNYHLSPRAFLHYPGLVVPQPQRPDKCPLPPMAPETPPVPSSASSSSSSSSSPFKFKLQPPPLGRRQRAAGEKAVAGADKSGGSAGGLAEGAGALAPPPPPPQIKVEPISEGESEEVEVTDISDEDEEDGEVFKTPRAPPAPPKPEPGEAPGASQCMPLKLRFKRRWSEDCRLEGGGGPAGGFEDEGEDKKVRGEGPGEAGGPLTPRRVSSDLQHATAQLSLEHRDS
# Procedure, shortened: as §1
# ETV3L = molecular target: T9, ETV3L (Homo sapiens, UniProt Q6ZN32 1-361)
# T9 sequence: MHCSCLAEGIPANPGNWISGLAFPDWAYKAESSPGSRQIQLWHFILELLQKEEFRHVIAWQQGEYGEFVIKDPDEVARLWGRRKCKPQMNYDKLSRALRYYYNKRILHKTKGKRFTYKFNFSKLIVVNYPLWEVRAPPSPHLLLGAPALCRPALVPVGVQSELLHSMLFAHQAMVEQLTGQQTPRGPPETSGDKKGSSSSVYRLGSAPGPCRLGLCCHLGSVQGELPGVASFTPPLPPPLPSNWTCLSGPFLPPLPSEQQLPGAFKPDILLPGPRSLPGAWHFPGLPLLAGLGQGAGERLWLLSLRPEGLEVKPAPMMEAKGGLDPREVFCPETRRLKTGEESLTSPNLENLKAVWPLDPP
# Procedure, shortened: as §1
# ETV7 = molecular target: T10, ETV7 (Homo sapiens, UniProt Q9Y603 1-341)
# T10 sequence: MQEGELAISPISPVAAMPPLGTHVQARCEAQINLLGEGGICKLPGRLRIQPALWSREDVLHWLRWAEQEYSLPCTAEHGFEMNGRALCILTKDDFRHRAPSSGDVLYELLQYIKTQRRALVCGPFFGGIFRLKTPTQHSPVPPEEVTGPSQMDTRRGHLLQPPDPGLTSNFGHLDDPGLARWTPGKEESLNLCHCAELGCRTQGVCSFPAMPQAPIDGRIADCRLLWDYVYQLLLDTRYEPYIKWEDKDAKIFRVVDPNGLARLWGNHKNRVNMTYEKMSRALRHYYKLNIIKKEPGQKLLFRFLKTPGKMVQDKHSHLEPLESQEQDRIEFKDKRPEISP
# Procedure, shortened: as §1
# ETV3 = molecular target: T11, ETV3 (Homo sapiens, UniProt P41162-2 1-143)
# T11 sequence: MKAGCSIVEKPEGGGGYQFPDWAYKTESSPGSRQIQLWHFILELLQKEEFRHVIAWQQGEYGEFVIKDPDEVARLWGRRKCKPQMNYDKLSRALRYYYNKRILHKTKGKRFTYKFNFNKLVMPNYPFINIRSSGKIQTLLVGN
# Procedure, shortened: as §1
# ELF4, sequence (Q99607 whole entry): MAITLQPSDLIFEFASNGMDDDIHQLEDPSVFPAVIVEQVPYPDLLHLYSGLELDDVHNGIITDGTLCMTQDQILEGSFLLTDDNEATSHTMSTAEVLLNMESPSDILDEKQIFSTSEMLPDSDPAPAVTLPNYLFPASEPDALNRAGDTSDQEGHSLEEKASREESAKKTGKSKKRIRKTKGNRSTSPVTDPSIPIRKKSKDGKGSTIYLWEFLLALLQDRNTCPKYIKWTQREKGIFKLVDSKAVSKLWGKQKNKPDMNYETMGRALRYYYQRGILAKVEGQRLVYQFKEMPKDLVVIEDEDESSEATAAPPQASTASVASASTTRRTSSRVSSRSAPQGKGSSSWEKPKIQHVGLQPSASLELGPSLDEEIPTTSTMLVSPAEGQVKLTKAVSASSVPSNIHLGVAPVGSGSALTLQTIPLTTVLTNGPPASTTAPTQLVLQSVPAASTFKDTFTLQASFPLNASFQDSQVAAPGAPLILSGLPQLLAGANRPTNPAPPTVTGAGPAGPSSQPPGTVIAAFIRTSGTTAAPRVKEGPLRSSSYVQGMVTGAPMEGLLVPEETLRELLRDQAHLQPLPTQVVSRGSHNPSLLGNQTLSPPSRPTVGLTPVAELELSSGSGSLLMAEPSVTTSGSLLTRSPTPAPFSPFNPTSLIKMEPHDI
# ETV1, sequence (P50549 whole entry): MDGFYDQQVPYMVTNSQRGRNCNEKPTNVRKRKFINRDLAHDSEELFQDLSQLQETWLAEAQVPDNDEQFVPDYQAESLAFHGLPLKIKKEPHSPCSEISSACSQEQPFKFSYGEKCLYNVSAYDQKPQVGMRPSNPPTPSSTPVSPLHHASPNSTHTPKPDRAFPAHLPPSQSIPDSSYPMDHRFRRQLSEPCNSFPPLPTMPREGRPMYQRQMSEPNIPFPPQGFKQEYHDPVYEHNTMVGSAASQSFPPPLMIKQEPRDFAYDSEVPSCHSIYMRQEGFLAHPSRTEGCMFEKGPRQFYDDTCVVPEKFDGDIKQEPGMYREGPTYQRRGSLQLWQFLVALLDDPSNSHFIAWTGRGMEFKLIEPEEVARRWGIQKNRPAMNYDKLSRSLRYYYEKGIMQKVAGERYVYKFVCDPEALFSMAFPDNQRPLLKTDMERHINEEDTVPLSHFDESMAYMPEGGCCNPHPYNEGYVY
# SPIB, sequence (Q01892 whole entry): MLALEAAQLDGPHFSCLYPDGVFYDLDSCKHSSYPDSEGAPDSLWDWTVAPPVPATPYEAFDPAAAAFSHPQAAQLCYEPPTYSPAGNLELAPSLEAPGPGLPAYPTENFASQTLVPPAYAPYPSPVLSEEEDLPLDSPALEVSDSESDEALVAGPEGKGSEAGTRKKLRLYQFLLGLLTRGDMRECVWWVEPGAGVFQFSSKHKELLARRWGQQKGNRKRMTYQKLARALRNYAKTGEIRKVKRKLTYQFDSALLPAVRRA
# ELF1, sequence (P32519 whole entry): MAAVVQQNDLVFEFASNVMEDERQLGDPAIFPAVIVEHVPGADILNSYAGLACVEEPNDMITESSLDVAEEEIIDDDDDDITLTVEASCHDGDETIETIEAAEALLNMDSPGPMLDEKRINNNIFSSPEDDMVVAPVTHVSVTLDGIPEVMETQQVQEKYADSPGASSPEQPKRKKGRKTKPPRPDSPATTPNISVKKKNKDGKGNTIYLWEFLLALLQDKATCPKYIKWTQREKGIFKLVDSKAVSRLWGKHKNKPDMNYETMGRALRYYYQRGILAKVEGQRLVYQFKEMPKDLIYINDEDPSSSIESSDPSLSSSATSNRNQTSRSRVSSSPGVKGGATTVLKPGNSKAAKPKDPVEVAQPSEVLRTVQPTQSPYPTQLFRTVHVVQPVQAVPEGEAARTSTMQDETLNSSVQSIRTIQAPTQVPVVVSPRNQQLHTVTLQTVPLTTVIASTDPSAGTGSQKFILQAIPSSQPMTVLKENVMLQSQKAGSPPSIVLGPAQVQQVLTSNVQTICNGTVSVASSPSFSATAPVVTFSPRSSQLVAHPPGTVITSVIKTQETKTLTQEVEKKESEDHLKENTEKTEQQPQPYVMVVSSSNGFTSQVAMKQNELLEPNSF
sequence,measurement,setting,value
AGTCCC,binding signal,ELK1,"1.06 fold enrichment (6-mer frequency, TF over GST control)"
same,binding signal,GABPA,"1.03 fold enrichment (6-mer frequency, TF over GST control)"
same,binding signal,ERG,"1.07 fold enrichment (6-mer frequency, TF over GST control)"
same,binding signal,ELF1,"1.08 fold enrichment (6-mer frequency, TF over GST control)"
same,binding signal,EHF,"1.01 fold enrichment (6-mer frequency, TF over GST control)"
same,binding signal,SPI1,"1.26 fold enrichment (6-mer frequency, TF over GST control)"
same,binding signal,SPIB,"1.03 fold enrichment (6-mer frequency, TF over GST control)"
same,binding signal,ELK3,"1.01 fold enrichment (6-mer frequency, TF over GST control)"
same,binding signal,SPIC,"1.06 fold enrichment (6-mer frequency, TF over GST control)"
same,binding signal,ELF4,"1.06 fold enrichment (6-mer frequency, TF over GST control)"
same,binding signal,ELF3,"1.11 fold enrichment (6-mer frequency, TF over GST control)"
same,binding signal,ETV1,"1.11 fold enrichment (6-mer frequency, TF over GST control)"
same,binding signal,ERF,"1.17 fold enrichment (6-mer frequency, TF over GST control)"
same,binding signal,ETV3L,"1.04 fold enrichment (6-mer frequency, TF over GST control)"
same,binding signal,ETV7,"1.07 fold enrichment (6-mer frequency, TF over GST control)"
same,binding signal,ETV3,"1.06 fold enrichment (6-mer frequency, TF over GST control)"
